Compounds with a hit are over-represented: about 4.5% of the library has one in this group of screens.
Rtt109 HAT inh: blocks Candida albicans Rtt109/Vps75 acetyltransferase activity; Q5AAJ8; purified Rtt109/Vps75, ThioGlo CoA-SH fluorescence, 4 h; inhibition, % at 34.9 µM; 330,000 tested, 0.16% active; AID 540336;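 active = inhibition of at least 50% in every replicate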
Target sequence (Q5AAJ8 whole entry, looked up): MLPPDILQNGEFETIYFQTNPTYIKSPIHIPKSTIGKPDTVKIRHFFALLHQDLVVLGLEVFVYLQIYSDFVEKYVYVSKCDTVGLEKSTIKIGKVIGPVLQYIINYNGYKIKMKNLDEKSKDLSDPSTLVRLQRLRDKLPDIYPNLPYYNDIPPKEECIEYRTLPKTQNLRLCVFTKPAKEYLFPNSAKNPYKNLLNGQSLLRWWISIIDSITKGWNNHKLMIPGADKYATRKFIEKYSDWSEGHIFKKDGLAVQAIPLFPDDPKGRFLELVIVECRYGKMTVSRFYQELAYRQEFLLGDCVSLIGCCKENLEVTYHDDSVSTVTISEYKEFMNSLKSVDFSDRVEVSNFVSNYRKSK
GRK2 aptamer HTS: inhibitors of human GRK2 displacing RNA aptamer. 330,000 tested, 0.59% active. bead flow cytometry, FAM-aptamer displacement from GRK2. inhibition of aptamer binding, % at 10 µM;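 active = inhibition of aptamer binding above 40%, roughly 3 SD of noise, on plates passing a quality check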;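 note: median bead fluorescence of bound FAM aptamer so fluorescent compounds give negative values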
Rce1 inh: blocks yeast Ras-converting enzyme | Q03530 | yeast membranes, quenched prenylated peptide cleavage fluorescence | calls only | 290,000 tested, 0.27% active;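 active = fall in fluorescence gain of 50% or more versus controls, with final raw signal at or below 3038400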;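 note: plate controls were neutral control wells for no effect and wells lacking membranes for full effect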
Target sequence (Q03530 whole entry, looked up): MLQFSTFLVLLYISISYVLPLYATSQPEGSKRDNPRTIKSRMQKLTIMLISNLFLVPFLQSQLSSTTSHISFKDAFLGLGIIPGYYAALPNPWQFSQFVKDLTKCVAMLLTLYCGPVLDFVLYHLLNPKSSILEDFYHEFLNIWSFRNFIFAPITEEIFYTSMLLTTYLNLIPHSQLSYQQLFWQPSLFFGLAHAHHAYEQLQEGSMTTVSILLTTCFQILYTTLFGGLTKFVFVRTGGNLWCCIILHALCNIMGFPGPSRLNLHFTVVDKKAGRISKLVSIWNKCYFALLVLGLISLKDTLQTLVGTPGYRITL
ALR inh: blocks human ALR sulfhydryl oxidase activity | 290,000 tested, 3.8% active | purified ALR, DTT oxidation, H2O2 HRP-luminol luminescence | AID 485317 | inhibition, % (test concentration not listed) | P55789;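 active = mean replicate inhibition above about 79%, with every replicate also reaching it, limit read from the data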
Efflux pump mplx: inhibitors of Candida antifungal efflux pumps expressed in yeast; S. cerevisiae Candida pump triplex, Nile Red efflux; 330,000 tested, 0.44% active; inhibition, % at 10 µM;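 active = plate passing quality check with inhibition over a set limit, or well fluorescence over plate mean plus 4 SD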;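 note: Nile Red retained in pooled yeast measured as flow cytometry median fluorescence; 0% = buffer negative control and 100% = Enniatin B positive control; higher means more Nile Red kept so more efflux inhibition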
HDAC3 inhib: inhibitors of human histone deacetylase 3 | O15379 | recombinant HDAC3, fluorogenic peptide/trypsin coupled, fluorescence | inhibition, % at 8.3 µM | 320,000 tested, 0.15% active; in the data active = inhibition above about 26%, passing the limit was not always enough
* marks the source's active call; other numbers are inactive results; i = inactive; ? = inconclusive; · = not tested or not shown; + = active, no number.

SMILES | Rtt109 HAT inh | GRK2 aptamer HTS | Rce1 inh | ALR inh | Efflux pump mplx | HDAC3 inhib
Cc1[nH]c2ccc(F)cc2c1CCN(Cc1cccnc1)C(=S)Nc1ccccc1 | 4.7 | 0.0 | i | 1.2 | 0.1 | -7.4
CCN(CC)c1ccc(/C=N/NS(=O)(=O)c2ccc(CNC(C)=O)cc2)cc1 | · | 0.0 | i | 98.9* | -0.1 | 1.2
O=S(=O)(c1ccc(F)cc1)N1CCN(CC(O)COCc2cccs2)CC1 (stereo not drawn) | -9.1 | 0.0 | i | -5.6 | -0.1 | -2.4
Cc1cc(C)n(CCc2nc(-c3ccc(F)cc3)cs2)n1 | · | 3.0 | i | 3.9 | 0.1 | 2.4
C[C@@H]1O[C@@H](O[C@@H]2[C@@H](O)[C@H](OCCc3ccc(O)c(O)c3)O[C@H](CO)[C@H]2OC(=O)/C=C/c2ccc(O)c(O)c2)[C@H](O)[C@H](O)[C@H]1O | -3.6 | 0.0 | · | 98.4* | -0.4 | -3.4
COc1cc2c(cc1OC)C(CCc1ccccc1)=NCC2 | -116.7 | 0.0 | + | · | -0.1 | -33.5
CC(C)c1ccc(NC(=O)NC(C)c2ccc3c(c2)OCO3)cc1 (stereo not drawn) | 57.9* | 0.0 | i | -6.0 | -4.0 | 9.3
S=c1[nH]c2cc(Cl)ccc2s1 | -2.5 | 0.0 | i | 98.2* | -0.2 | 7.0
COc1ccc(C(=O)NC(=S)Nc2ccc(N3CCCC3)cc2)cc1 | -2.2 | 0.0 | i | -7.0 | 0.1 | -3.2
Clc1ccc(CN=C2Nc3ccccc3CS2)cc1 | -5.4 | 2.0 | i | -7.5 | 0.1 | -9.1
CC(=O)N1Cc2cc(N)ccc2Oc2ccccc21 | · | 1.0 | i | 88.7* | -0.2 | -0.2
Oc1ccc(-c2cn3c(n2)SCC3)cc1O | -0.2 | 0.0 | i | 98.7* | -0.1 | -5.0
CCOc1cc(CNc2ccc3c(c2)OCCO3)cc(Br)c1OCC(N)=O | -3.4 | 5.0 | i | 46.9 | 0.0 | 2.2
CCn1c(SCC(=O)c2ccccc2)nnc1-c1ccoc1C | 3.0 | 0.0 | i | 84.1* | 0.2 | 0.4
COc1ccc(N2CCN(C(CNC(=O)C3CCCCC3)c3ccco3)CC2)cc1 (stereo not drawn) | -0.9 | 0.0 | i | · | 0.1 | -1.6
c1ccc(N2CCN(c3nc4cc5c(cc4s3)OCO5)CC2)cc1 | -19.6 | 4.0 | i | · | 0.0 | 5.5
COc1ccc(-c2noc(CCC(=O)NCCc3ccccc3)n2)cc1 | -4.3 | 0.0 | i | -1.5 | 0.0 | 1.3
CC(/C=N/n1c(-c2ccccc2)n[nH]c1=S)=C\c1ccco1 | 32.3 | 2.0 | i | ? | 0.0 | 8.9
CC(C)[C@H](NC(=O)N1CC(=O)Nc2ccccc21)C(=O)Nc1nccs1 | 5.8 | 5.0 | i | 90.6* | 0.3 | -4.1
COc1cc(/C=N/n2c(-c3ccccc3)n[nH]c2=S)ccc1O | 3.2 | 1.0 | i | 98.8* | 0.1 | 7.4
O=C(N/N=C/c1ccc(O)c(O)c1)N/N=C/c1ccc(O)c(O)c1 | -15.7 | 24.0 | i | 99.6* | -0.2 | 9.0
COc1ccc(C(C(=O)NC(C)(C)C)N(C(=O)CNC(=O)c2cccs2)c2ccc(NC(C)=O)cc2)cc1OC (stereo not drawn) | -7.8 | 1.0 | i | -3.2 | 0.0 | 17.7
CC12CCC(=O)N1C(C(=O)NCc1ccc(Cl)cc1Cl)CS2 (stereo not drawn) | 0.5 | 3.0 | i | -0.4 | 0.1 | 1.2
COc1ccc(C(C)=O)cc1CSc1ccc(S(=O)(=O)N2CCOCC2)cn1 | -3.0 | 0.0 | · | · | 0.3 | 10.0
CCN(CC)C(=O)CSc1nnnn1-c1ccc(F)c(Cl)c1 | 0.9 | 0.0 | i | -12.8 | -0.5 | 7.3
SMILES | Rtt109 HAT inh | GRK2 aptamer HTS | Rce1 inh | ALR inh | Efflux pump mplx | HDAC3 inhib
O=C(Nc1ccccc1C(=O)Nc1nnc(C(F)(F)F)s1)c1ccccc1Cl | -0.3 | 1.0 | i | 2.0 | -0.1 | -3.5
Cc1ccc(/C=N/NC(=O)CNC(=O)c2cccc([N+](=O)[O-])c2C)o1 | 2.7 | 3.0 | i | · | 0.1 | 3.1
c1cc[n+](CCC[n+]2ccccc2)cc1 | 3.6 | 1.0 | i | -14.2 | -0.1 | 2.8
N#CC1(NC(=O)CSc2nc3ccc([N+](=O)[O-])cc3s2)CCCCC1 | 5.5 | 1.0 | i | -15.9 | 0.1 | -0.1
Oc1ccc(N2CCN(Cc3cc4c(cc3Br)OCCO4)CC2)cc1 | 13.6 | 1.0 | i | 92.1* | -0.1 | 6.9
CCN(CCCNC(=O)c1[nH]c(C)c(C(C)=O)c1C)c1ccccc1 | 12.4 | 0.0 | i | 89.2* | -0.2 | 3.6
Cc1ccccc1-c1nc(CS(=O)CC(=O)NCc2ccc3c(c2)OCO3)c(C)o1 (stereo not drawn) | 1.4 | 0.0 | i | 98.4* | 0.0 | 11.5
Cc1cccc(C(=O)NC(=S)NNC(=O)c2ccccc2Cl)c1 | 9.6 | 2.0 | i | 98.4* | -0.6 | 4.2
Cc1ccccc1C(=O)NC1CCN(CC(=O)Nc2ccc(Br)cc2)CC1 | -4.8 | 0.0 | · | -1.0 | 0.0 | -5.5
O=C(Nc1ccc(S(=O)(=O)Nc2ncccn2)cc1)c1ccc2ncsc2c1 | 4.9 | 2.0 | i | 99.0* | -0.1 | 1.3
CCOC(=O)CSc1cc(C)c(C#N)c2nc3ccccc3n12 | 10.4 | 2.0 | i | 98.7* | -0.1 | 1.1
COc1ccc(NC(=O)CSc2nc3ncccc3[nH]2)cc1OC | 4.8 | 0.0 | i | 95.6* | -0.1 | -6.2
O=C(CCSCc1ccccc1Cl)NCc1ccco1 | 32.6 | 0.0 | i | 93.3* | -0.1 | -0.4
O=C(COC(=O)CCC(=O)c1cccs1)Nc1cccc(F)c1 | 9.2 | 1.0 | · | 0.5 | -0.1 | 2.6
Cc1ccc(NCc2nnc3n2CCCCC3)c(C)c1 | 0.5 | 4.0 | i | 98.7* | 0.0 | -1.9
COc1ccc(C(C)(C)C)cc1NC(=O)c1cccc(S(=O)(=O)N2CCN(C(C)=O)CC2)c1 | -3.4 | 0.0 | i | -2.1 | -0.1 | 3.5
O=C(COc1cc(F)ccc1[N+](=O)[O-])Nc1cccc(S(=O)(=O)NC2=NCCC2)c1 | -15.4 | 0.0 | · | -1.6 | 0.2 | 1.0
COc1cc(/C=C(\C#N)C(=O)c2ccc(O)c(O)c2)cc(I)c1O | 21.7 | 4.0 | · | 98.7* | 0.7 | 13.2
O=C(c1ccc(NS(=O)(=O)c2ccc3[nH]c(=O)[nH]c3c2)cc1)N1CCN(c2ccccc2O)CC1 | 21.2 | 1.0 | i | 98.2* | -0.1 | 7.9
C/C=C(/C)C(=O)O[C@H]1[C@@H](O)c2c(ccc3ccc(=O)oc23)OC1(C)C | -1.6 | 0.0 | + | -8.0 | 0.0 | -18.7
Cc1nnc(N2C(=O)C(O)=C(C(=O)c3ccco3)C2c2ccc(F)cc2)s1 (stereo not drawn) | 25.1 | 5.0 | i | 70.9 | 0.1 | -1.8
CCCN(CC(=O)Nc1ccccc1OC)C(=O)CCC(=O)c1ccc(OCC)cc1 | -5.2 | 0.0 | · | · | 0.0 | -0.8
COCCn1c(SC(C(=O)Nc2cc(C)ccc2OC)c2ccccc2)nnc1-c1ccc(Cl)cc1 (stereo not drawn) | 12.9 | 0.0 | i | 98.9* | 0.6 | -1.0
O=C1N=C(c2ccccc2)C(c2ccccc2)N1 (stereo not drawn) | -35.4 | 0.0 | i | 99.2* | -0.2 | -75.9

Assay outcomes as filed in PubChem.
